Sampled rows, rich in hits. Any-hit rate of the full collection: about 13%.
JMJD2E inh = qHTS Assay for Inhibitors of Human Jumonji Domain Containing 2E (JMJD2E). JMJD2E catalytic domain, FDH-coupled NADH fluorescence (FDH is formaldehyde dehydrogenase). Lysine-specific demethylase 4E (Homo sapiens), B2RXH2. 230,000 compounds, 1.6% hits. Potency, µM (doses to about 57.1 µM), for the others: at the highest dose activity change, negative = inhibition, usual class: inhibitors. AID 2147, 2009; active = well fitted inhibition curve with a large enough effect, not every such curve was filed as active; inconclusive = small, poorly fitted or top-dose-only effect, or another doubt; inactive = no such curve, though single readings can be large or run the other way;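 note: potency is the fitted concentration of half-maximal effect; 0% = wells with enzyme and -100% = buffer wells without enzyme; nearly all actives have a fitted effect of over 50% in size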
Target sequence (B2RXH2 1-337 limits assumed): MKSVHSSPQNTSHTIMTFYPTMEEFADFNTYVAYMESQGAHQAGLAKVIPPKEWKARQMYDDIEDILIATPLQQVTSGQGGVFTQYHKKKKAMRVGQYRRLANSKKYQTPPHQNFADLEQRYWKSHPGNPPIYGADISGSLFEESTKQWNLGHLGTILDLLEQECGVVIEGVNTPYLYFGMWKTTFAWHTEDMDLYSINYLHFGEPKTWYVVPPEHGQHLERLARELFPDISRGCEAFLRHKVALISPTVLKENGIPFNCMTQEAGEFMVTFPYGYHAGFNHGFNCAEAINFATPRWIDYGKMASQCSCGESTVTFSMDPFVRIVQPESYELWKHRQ
ALDH1A1 block = qHTS Assay for Inhibitors of Aldehyde Dehydrogenase 1 (ALDH1A1). Aldehyde dehydrogenase 1A1 (Homo sapiens), P00352. AID 1030, 2008. 220,000 compounds, 7.3% hits. Potency, µM (highest dose often 75.3 µM), for inactives: top-dose activity, negative = inhibition, most hits filed as inhibitors. Purified ALDH1A1, NADH fluorescence, propionaldehyde substrate; active = well fitted inhibition curve with a large enough effect, not every such curve was filed as active; inconclusive = small, poorly fitted or top-dose-only effect, or another doubt; inactive = no such curve, though single readings can be large or run the other way;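 note: potency is the fitted concentration of half-maximal effect; plate controls were no enzyme wells and a reference inhibitor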
Sfp inh = qHTS Assay for Inhibitors of Bacillus subtilis Sfp phosphopantetheinyl transferase (PPTase); 4'-phosphopantetheinyl transferase ffp (Bacillus subtilis), Q9F4F7; Biochemical Sfp PPTase activity, qHTS; Potency, µM, for inactives: largest response in the series, negative = inhibition, most hits filed as inhibitors; 310,000 compounds, 3.5% hits; AID 1490, 2009;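 note: the enzyme is Sfp with the accession as filed and its product quenches rhodamine fluorescence; potency is the fitted concentration of half-maximal effect; 0% = enzyme reaction without inhibitor and -100% = no enzyme wells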
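Step 1, compound plus 15 nM Sfp-PPTase, 15 min, room temperature. Step 2, add rhodamine-CoA (5 uM) and BHQ-2-YbbR (12.5 uM). Step 3, read 525/598 nm fluorescence at 0 and 30 min.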
LMNA splice mod = qHTS Assay for Modulators of Lamin A Splicing. AID 1487, 2009. Potency, µM (highest dose often 46.1 µM), for inactives: at the highest dose ratio change, negative = inhibition, actives largely listed as inhibitors. 200,000 compounds, 0.01% hits. HeLa LMNA splicing GFP/RFP minigene ratio, 48 h; active = well fitted inhibition curve with a large enough effect in the signal ratio, with a control signal flat, not every such curve was filed as active; inconclusive = small, poorly fitted or top-dose-only effect, or effect the other way, or a change in a side signal; the % refers to the signal ratio; note: potency is the fitted concentration of half-maximal effect; % is set by controls: 0 for no effect and ±100 for the full control effect
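S3 HeLa cells stably expressing lamin A-EGFP splicing minigene plus DsRed2, 600 cells/well, 48 h compound exposure at 37C. Laser-scanning cytometry; analysed as GFP (500-530 nm)/RFP (575-640 nm) total intensity ratio; 0.5% DMSO vehicle.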
G9a inh = qHTS Assay for Inhibitors of Histone Lysine Methyltransferase G9a | 350,000 compounds, 8.8% hits | Histone-lysine N-methyltransferase EHMT2 (Homo sapiens), Q96KQ7 | Potency, µM (titrated, usually from 102 µM), without a hit: at the top dose activity, negative = inhibition, actives largely listed as inhibitors | G9a H3K9 monomethylation, AlphaScreen, 2 h; note: potency is the fitted concentration of half-maximal effect; % is set by controls: 0 for no effect and ±100 for the full control effect; nearly all actives have a fitted effect of over 75% in size
Target sequence (Q96KQ7 913-1193 limits assumed): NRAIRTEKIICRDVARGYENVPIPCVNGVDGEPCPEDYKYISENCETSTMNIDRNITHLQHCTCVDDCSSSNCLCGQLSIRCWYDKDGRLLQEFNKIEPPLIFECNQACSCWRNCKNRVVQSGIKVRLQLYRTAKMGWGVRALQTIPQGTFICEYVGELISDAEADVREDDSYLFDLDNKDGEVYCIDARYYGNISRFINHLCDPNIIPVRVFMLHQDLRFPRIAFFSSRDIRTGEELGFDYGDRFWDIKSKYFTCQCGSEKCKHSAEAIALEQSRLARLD
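Methyltransferase reactions run at room temperature for 2 h (20 nM enzyme, 500 nM biotin-H3K9 peptide, 20 uM SAM) after a 15 min compound preincubation; product detected by AlphaScreen beads and anti-H3K9me1 antibody.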
miR-21 reporter = qHTS Assay for Modulators of miRNAs and/orActivators of miR-21; HeLa miR-21 FLuc reporter, luciferase, 48 h; Potency, µM (doses to about 38.3 µM), inactives show top-dose activity change, positive = activation, usual class: activators; 340,000 tested, under 10 active; AID 2288, 2010;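 note: % of control where 0% means no effect; miR-21 action dims this reporter so a rising signal means less miR-21 action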
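Compounds were titrated across several concentrations (up to approximately 40 uM) and incubated 48 hours with HeLa miR-21-FLuc reporter cells (miR-21 target sequence downstream of FLuc, endogenous miR-21). Readout was firefly luciferase luminescence after lytic detection reagent.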
An asterisk follows results filed as active; [ ] = another dose, or the depositor's remark. Unless noted, calls come from the whole dose curve; as a rule, active = well fitted curve in the direction sought with a large enough effect; inconclusive = small, poorly fitted or top-dose-only effect, or another doubt; inactive = no such curve, though single readings can be large; an effect the other way counts as inactive or inconclusive.

Screening Cc1c(C(=O)OCC(C)C)[nH]c2c1C(=O)CC(c1ccco1)C2 (stereo not given) returned JMJD2E inh -14%, ALDH1A1 block 11µM*, Sfp inh 40µM*, LMNA splice mod inconclusive, G9a inh 40µM* and miR-21 reporter 13%.
For O=c1cc(-c2ccccc2Cl)oc2c(NS(=O)(=O)c3cc(Cl)cc(Cl)c3O)ccc(O)c12 the results were JMJD2E inh -23%, ALDH1A1 block 10µM*, Sfp inh -17%, LMNA splice mod inconclusive, G9a inh 50µM* and miR-21 reporter inconclusive.
For COc1ccc2[nH]c(=O)c(CN(C(=O)c3cccc(Cl)c3)c3cccc(C)c3)cc2c1 the results were G9a inh -24%[59 µM] and miR-21 reporter -6%.
CC(=O)Nc1ccc(S(=O)(=O)N2CCN(CC3CC4C=CC3C4)CC2)cc1 (stereo not given) was read as JMJD2E inh inconclusive, ALDH1A1 block 4.5µM*, Sfp inh inconclusive, LMNA splice mod inconclusive, G9a inh 28µM* and miR-21 reporter 5%.
Screening CC(C)CN(CCNC(=O)c1cn(C)c2ccc(S(=O)(=O)N3CCCCCC3)cc2c1=O)CC(C)C returned G9a inh -26%[59 µM] and miR-21 reporter -2%.
Cc1ccc(C(=O)COC(=O)CCN2C(=O)C3C4CCC(C4)C3C2=O)cc1[N+](=O)[O-] (stereo not given) was read as Sfp inh 9%, G9a inh 4% and miR-21 reporter -1%.
Screening COc1ccc(C(=O)COC(=O)C(CCCCN2C(=O)C3C4C=CC(C4)C3C2=O)N2C(=O)C3C4C=CC(C4)C3C2=O)cc1 (stereo not given) returned JMJD2E inh -4%, ALDH1A1 block 10µM*, Sfp inh -1%, LMNA splice mod 4%, G9a inh -21%[59 µM] and miR-21 reporter -2%.
CCCCn1c(CNC(=O)C23CC4CC(CC(C4)C2)C3)nnc1SCC(=O)Nc1ccc(F)cc1 was read as G9a inh -42%[59 µM] and miR-21 reporter 9%.
For CCCCCCCCCCCCC/C=C/[C@@H](O)[C@H](CO)N(C)C the results were JMJD2E inh 4%, ALDH1A1 block 0%, Sfp inh 15% and G9a inh 21%[59 µM].
For Cc1cc2c(cc1S(=O)(=O)CCC(=O)N1CC(C)CC(C)C1)OCC(=O)N2 (stereo not given) the results were Sfp inh 3% and miR-21 reporter 0%.
For CCC(C)NC(=O)CSc1nnc(-c2ccc(C)cc2)c(-c2ccc(C)cc2)n1 (stereo not given) the results were LMNA splice mod -16%[46 µM], G9a inh -8%[59 µM] and miR-21 reporter 10%.
Screening COc1ccc(S(=O)(=O)c2cn(C)c3cc(N4CCOCC4)c(F)cc3c2=O)cc1 returned LMNA splice mod -13%[46 µM], G9a inh 7%[59 µM] and miR-21 reporter 3%.
CCOC(=O)c1ccc(NC(=O)CCc2nc(-c3ccc(Cl)cc3)no2)cc1 was read as JMJD2E inh -6%, ALDH1A1 block 12%, Sfp inh 89µM*, LMNA splice mod inconclusive, G9a inh -31% and miR-21 reporter 16%.
Screening NS(=O)(=O)c1ccc(CNC(=S)Nc2ccc(Cl)c(Cl)c2)cc1 returned JMJD2E inh -10%, ALDH1A1 block inconclusive, Sfp inh inconclusive, G9a inh 45µM* and miR-21 reporter 11%.
S=c1nc(-c2cc(Cl)cc(Cl)c2)[nH][nH]1 was read as JMJD2E inh 2%, ALDH1A1 block 11µM*, Sfp inh 40µM*, G9a inh 22µM* and miR-21 reporter -1%.
For CSc1nc(N2CCOCC2)c2c(c1C#N)CC(C)(C)OC2 the results were JMJD2E inh -1%, ALDH1A1 block -5%, Sfp inh 17%, LMNA splice mod -14%, G9a inh -6%[59 µM] and miR-21 reporter -10%.
O=C(OCn1ncc(Cl)c(Cl)c1=O)c1ccc(C(F)(F)F)cc1 was read as JMJD2E inh 13%, ALDH1A1 block 3.5µM*, Sfp inh 0%, LMNA splice mod inconclusive, G9a inh 20%[12.7 µM] and miR-21 reporter 2%.
N#CC1(NC(=O)CSc2nnc(-c3ccccc3F)o2)CCCCC1 was read as G9a inh 40µM*.
CCC(C)NC(=O)CSc1nc2cc3c(cc2c(=O)n1CCCCCC(=O)NCc1ccc2c(c1)OCO2)OCO3 (stereo not given) was read as LMNA splice mod inconclusive, G9a inh 3%[59 µM] and miR-21 reporter 0%.
For COc1ccccc1N(C)S(=O)(=O)c1ccc(C(=O)OCC(=O)Nc2ccccc2F)cc1 the results were JMJD2E inh 0%, ALDH1A1 block 2%, Sfp inh 9%, LMNA splice mod -17%[46 µM], G9a inh inconclusive and miR-21 reporter 1%.
CC1CCCC(C)N1C(=S)NCc1ccco1 (stereo not given) was read as JMJD2E inh -4%, Sfp inh 35µM*, G9a inh inconclusive and miR-21 reporter 2%.
For CCOC(=O)N1CCN(C(=O)CCCCCn2c(=S)[nH]c3ccsc3c2=O)CC1 the results were JMJD2E inh 6%, ALDH1A1 block -1%, Sfp inh inconclusive, G9a inh 18µM* and miR-21 reporter 0%.
Screening COc1cccc2cc(-c3nc4sc5c(c4c(=O)[nH]3)CCC(C(C)(C)C)C5)c(=O)oc12 (stereo not given) returned LMNA splice mod inconclusive, G9a inh -19%[59 µM] and miR-21 reporter 0%.
For CCCCCNC(=O)Cn1c(=O)c2c(ncn2CC(C)C)n(Cc2ccccc2)c1=O the results were Sfp inh 13%, G9a inh -3% and miR-21 reporter 0%.
COC(=O)c1ccc[n+](CC(=O)Nc2ccc(OC(F)F)cc2)c1 was read as JMJD2E inh -3%, ALDH1A1 block inconclusive, Sfp inh 5%, LMNA splice mod 4%[46 µM], G9a inh 45µM* and miR-21 reporter 0%.
Cc1cc(C(=O)N/N=C/c2cc([N+](=O)[O-])ccc2O)c2ccccc2n1 was read as JMJD2E inh 28µM*, ALDH1A1 block 0%, Sfp inh -2%, LMNA splice mod inconclusive, G9a inh 32%[59 µM] and miR-21 reporter 28%.

Bioassay records (PubChem)
